# Reference: PubChem BioAssay AID463173 (ICCB-Longwood Screening Facility, Harvard Medical School, 2010)
# Among all 52,000 compounds or so, about 4,300 (8.3%) were called active. What follows is part of a selection rich in actives, with near analogues and random picks from the rest. Values without a mark were called inactive. No stated cut-off is given here; in the data, active means survival mostly below about 52% (no sharp cut-off); inactive means mostly above about 56%.
# Test system: DeltatarO mutant
# Assay: S. aureus survival, RN4220 and DeltatarO strains – OD600, teichoic acid synthesis inhibitors, primary screen (AID 463173)
# Settings: S. aureus RN4220 wild type/DeltatarO growth, OD600, 18 h, hits give low values, screened at 18.75 µg/mL (by protocol)
row,SMILES,survival
1,Cc1ccc(C)c(NC(=O)Cn2c(=O)n(Cc3ccc4c(c3)OCO4)c(=O)c3ccc(C(=O)NC4CCCCC4)cc32)c1,88%
2,Cc1ccc(-n2nc(C)c(C(=O)NCCCN3CCN(c4cccc(Cl)c4)CC3)c2-n2cccc2)cc1,0% (active)
3,CCCCOC(=O)CSc1nnc(-c2ccc(C)cc2)o1,12% (active)
4,CCC(C(=O)NCCc1ccc(SC)cc1)n1nc(C)c2c(C)n(-c3ccc(C)cc3)nc2c1=O (centres undefined),80%
5,Cc1ccc(S(=O)(=O)CCC(=O)N2CCN(c3nc4c(C)c(C)ccc4s3)CC2)cc1,92%
6,CC(=O)Nc1cccc(NC(=O)C(=O)NCCc2csc3nc(-c4ccccc4F)nn23)c1,64%
7,CCNC(=O)CC1C(=O)N(c2ccc(C)cc2)C(=O)N1CCC(C)C (centres undefined),91%
8,CCOc1ccc2c(c1)sc1nc(=O)n(-c3ccc(Cl)c(Cl)c3)c(=O)n12,88%
9,O=C(CSc1nc2nccnc2c(=O)n1CCc1c[nH]c2ccccc12)Nc1ccc(F)cc1,29% (active)
10,CCc1cc(CC)c(/C=N/NC(N)=O)c(CC)c1/C=N/NC(N)=O,94%
11,Cc1nn(-c2ccccc2)c(OC(=O)C(C)C)c1Sc1ccc(Cl)cc1,36% (active)
12,CCn1ccc2cc(S(=O)(=O)N3CCCN(C(=O)Nc4ccc(C)c(F)c4)CC3)ccc21,73%
13,O=C(NC(=O)c1cccc(F)c1)Nc1ccc(-c2cc(C(F)(F)F)nn2-c2ccccc2)cc1,157%
14,CC(C)CN(c1ccccc1)S(=O)(=O)c1nnc(NC(=O)c2ccco2)s1,31% (active)
15,COc1cccc(N2CC(NC(=O)C3CCCCC3)CC2=O)c1 (centres undefined),144%
16,Cc1ccc(S(=O)(=O)Nc2c(C)nc3nc(C)[nH]n3c2=O)c(C)c1,117%
17,Cc1ccc(N2CC(NC(=O)C3CC3)CC2=O)cc1C (centres undefined),94%
18,Cc1ccc(-c2cn3c(n2)sc2cc(C(=O)NC4CCCCC4)ccc23)cc1,68%
19,COc1ccc(C2C=C(c3ccc(Cl)cc3)Nc3nc(NC(=O)CCC(=O)O)nn32)cc1 (centres undefined),74%
20,CCOC(=O)c1ccc(NC(=O)C(C)N(c2ccc(OCC)cc2)S(C)(=O)=O)cc1 (centres undefined),62%
21,COc1cccc(CNC(=O)c2nn(C)c3c2CSc2ccccc2-3)c1,75%
22,CCc1ccccc1NC(=O)CCn1cccn1,135%
23,CCC(C(=O)N1CCN(c2cc(C)ccc2C)CC1)n1nc(C)n2c(cc3occc32)c1=O (centres undefined),43% (active)
24,COc1cc2ncc3c(-c4ccccc4)nn(-c4ccc(C)cc4)c3c2cc1OC,47% (active)

row,SMILES,survival
1,CCN(CC)S(=O)(=O)c1ccc2c(c1)N(CC(=O)N1CCN(c3cccc(C(F)(F)F)c3)CC1)C(=O)CO2,68%
2,COc1ccc(-c2nc3cc(C)ccn3c2NC(=O)c2ccc(C)c(C)c2)cc1,68%
3,Cc1cccc2cc(CN(Cc3ccco3)C(=O)c3ccccc3)c(=O)[nH]c12,95%
4,COc1cc(NS(=O)(=O)c2ccc(-c3cc(C)no3)cc2)cc(OC)c1,99%
5,O=C(NCc1ccccc1)c1ccc2c(c1)N(Cc1cccc(Cl)c1)C(=O)c1ccccc1S2(=O)=O,93%
6,COc1ccc(Nc2nc(N)nc(N)c2S(=O)(=O)c2ccccc2)cc1,78%
7,O=C(c1cccc(F)c1)N1CCC(c2c[nH]c3ccccc23)(c2c[nH]c3ccccc23)CC1,86%
8,Cc1ccc(NC(=O)C2CCCN(S(=O)(=O)c3ccc(F)cc3)C2)cc1 (centres undefined),65%
9,O=C(Nc1ccc(Cl)cc1)N1CCN(c2ccc3nnc(-c4ccccc4)n3n2)CC1,72%
10,CS(=O)(=O)N1CCN(c2ncnc3c(-c4ccc(Cl)cc4)nsc23)CC1,99%
11,CCCCn1c(SCC(=O)c2ccccc2)nc2sc3c(c2c1=O)CCCC3,44% (active)
12,COc1ccc(-c2nn(CC(=O)NC3CCCC3)c3c2cnc2ccc(F)cc23)cc1,46% (active)
13,Cn1cc(S(=O)(=O)c2ccccc2)c(=O)c2cc(F)c(N3CCCC3)cc21,123%
14,O=C(NCCCN1CCN(c2ccccc2)CC1)c1cc2c(s1)-c1ccccc1OC2,53%
15,COc1cc(C2C(C#N)=C(N)Oc3n[nH]c(C(F)(F)F)c32)ccc1OCC(N)=O (centres undefined),72%
16,O=C(NCCn1cc(SCc2ccc(C(F)(F)F)cc2)c2ccccc21)c1ccccc1F,36% (active)
17,CSc1ncc(C(=O)NCc2ccccc2)c(-c2ccccc2)n1,37% (active)
18,COc1ccc(Cl)cc1NC(=O)c1cc2nc(-c3ccc(C)cc3)cc(C(F)(F)F)n2n1,78%
19,CC(=O)c1ccc(NC(=O)CC2Nc3cccc4cccc(c34)NC2=O)cc1 (centres undefined),72%
20,Cc1cc(-c2ccc(C)c(S(=O)(=O)NCCc3ccc(S(N)(=O)=O)cc3)c2)on1,92%
21,Cc1ccc(SCC(=O)Nc2ccc3oc(-c4cccc(Cl)c4)nc3c2)cc1,72%
22,Cc1ccccc1OCC(=O)Nc1ccc(S(=O)(=O)N(Cc2ccccc2)c2ccccc2)cc1,66%
23,COc1ccccc1NC(=O)C1=C(C)Nc2c(C(=O)Nc3cccc(C)c3)cnn2C1c1ccccc1Cl (centres undefined),-5% (active)
24,O=C(Cn1c(=O)ccc2cc(S(=O)(=O)N3CCCC3)ccc21)NCc1ccc(Cl)cc1,102%

row,SMILES,survival
1,CCc1ccc(-c2nc(SCC(=O)NCCOC)c(-c3ccc(C)cc3)[nH]2)cc1,76%
2,CCN(CC)CCOC(=O)c1ccc(Nc2c3c(nc4ccccc24)CCC3)cc1,94%
3,Cc1ccc(S(=O)(=O)c2nc(-c3cccc(C)c3)oc2N2CCN(c3ccccc3)CC2)cc1,114%
4,O=C(c1cnn(-c2ccc(F)cc2)c1-n1cccc1)N1CCN(c2cccc(Cl)c2)CC1,70%
5,CCOC(=O)c1cccc(NC(=O)C(CC(C)C)N2Cc3ccccc3C2=O)c1 (centres undefined),128%
6,CCOc1ccccc1CNC(=O)c1nc(-c2ccc(Cl)cc2)n2c1CCCCC2,67%
7,O=C1CCC(=O)N1CC(=O)N1CCCc2ccccc21,85%
8,CCCOc1ccc(C(=O)NCC(c2ccc(OC)cc2)N2CCCCC2)cc1 (centres undefined),84%
9,Cn1c(=O)[nH]c(=O)c2c1nc(N1CCOCC1)n2Cc1ccccc1,167%
10,COc1ccccc1NC(=O)CSc1nc2nccnc2c(=O)n1CCc1c[nH]c2ccccc12,38% (active)
11,CN(Cc1ccccc1)C(=O)Cn1ncc2c3ccccc3n(Cc3cccc(Cl)c3)c2c1=O,90%
12,Cc1oc(-c2ccccc2F)nc1CS(=O)(=O)CC(=O)N1CCN(c2ccc(Cl)cc2)CC1,43% (active)
13,Cc1ccc2c(c1)nc(SCC(O)c1ccc(Br)cc1)n2C (centres undefined),70%
14,O=C(c1cc2sccc2n1Cc1ccccc1)N(Cc1ccco1)Cc1cccs1,96%
15,CC1=C(C(=O)Nc2c(C)cc(C)cc2C)C2(CCN(C(C)C)CC2)OC1=O,112%
16,CCOC(=O)c1sc2ccccc2c1S(=O)(=O)Nc1ccc(N(C)C)cc1,126%
17,CCOc1ccc(Nc2nc3cc(Cl)c(Cl)cc3nc2-n2nc(C)cc2C)cc1,87%
18,CCOc1ccc(-c2cc(NC(=O)c3ccc(C)cc3)c(C(=O)OC)s2)cc1,70%
19,CCc1cccc(NC(=O)Nc2csc3c2CCCC3)c1,114%
20,O=C(Cn1cc(S(=O)(=O)N2CCCC2)c(S(=O)(=O)N2CCCC2)c1)Nc1cccc(F)c1,98%
21,CCCOc1ccc(CNC(=O)Cn2ncn3c(cc4sc(CC)cc43)c2=O)cc1,94%
22,Cc1ccccc1C(=O)OCc1cc(=O)n2c(C)csc2n1,109%
23,CCOC(=O)c1cccc(NC(=O)Nc2c(C)n(C)n(-c3ccccc3)c2=O)c1,94%
24,CC1=C(C(=O)Nc2cccnc2)C(c2ccccc2Cl)n2nc(-c3ccccc3)nc2N1 (centres undefined),74%

row,SMILES,survival
1,Cc1cccc(C(=O)NNc2ncnc3c2cnn3-c2ccc(C)cc2C)c1,106%
2,Cc1cc2oc(C(=O)Nc3ccc(S(=O)(=O)N4CCC(C)CC4)cc3)cc(=O)c2cc1C,72%
3,COC(=O)c1ccc(OCC2c3cc(OC)c(OC)cc3CCN2C(=O)c2ccc(F)cc2)cc1 (centres undefined),76%
4,COc1ccccc1/C=C/c1nc(C#N)c(N2CCCCC2)o1,75%
5,CCN(CC)C(NC(=O)c1ccccc1)C(=O)c1ccccc1 (centres undefined),85%
6,Cc1ccc(Cn2cccc(NC(=O)c3ccncc3)c2=O)cc1,101%
7,CCOc1ccc(CNC(=O)c2cc3ccccn3n2)cc1OC,74%
8,CC1CCC(Nc2ncnc3onc(-c4ccc(Cl)cc4)c23)CC1 (centres undefined),47% (active)
9,CCOc1ccc(NC(=O)CSc2nnc(-c3ccc(OCC)cc3)o2)cc1,94%
10,Fc1ccc(-c2ccc(CNCCSc3nnnn3-c3ccccc3)o2)cc1,28% (active)
11,Cc1ccc(NC(=O)Nc2cc3c(cc2N2CCCCC2)n(C)c(=O)n3C)cc1Cl,99%
12,CCOC(=O)c1c(NC(=O)c2cc(-c3ccc(Br)cc3)on2)sc(C(C)=O)c1C,88%
13,COc1ccc(Br)cc1CNC(=O)c1cc2c(=O)n(C)c3ccccc3c2s1,94%
14,Cc1ccc(C2Nc3ccccc3-n3c(-c4ccccc4)c4c(=O)n(C)c(=O)n(C)c4c32)o1 (centres undefined),59%
15,Cc1cc(C)nc(Sc2ccccc2)n1,76%
16,CCOc1ccc(C(=O)N2CCc3cc(OC)c(OC)cc3C2COc2ccc3c(C)cc(=O)oc3c2)cc1OCC (centres undefined),57%
17,CC(C)(C)c1ccc(-c2nc(S(=O)(=O)c3ccccc3)c(N3CCOCC3)o2)cc1,37% (active)
18,NC(=O)C1CCN(C(=O)Cn2c(-c3cccs3)cc3ccccc32)CC1,73%
19,Cc1ccc(S(=O)(=O)c2nnn3c2nc(N2CCC(C)CC2)c2cc(Cl)ccc23)cc1C,78%
20,O=C(NCC1CCCO1)C1CCCN1C(=O)Nc1ccc(Cl)cc1 (centres undefined),84%
21,COc1ccc(OC)c(CCNC(=O)c2cc3c(=O)n(C)c4ccccc4c3n2C)c1,43% (active)
22,COCCN1C(=O)c2[nH]nc(-c3c(C)cc(C)cc3O)c2C1c1cccc(O)c1 (centres undefined),57%
